High-throughput results from PubChem.
LYPLA1 counter: blocks human lysophospholipase 1, a PME1 counter-screen; 320,000 tested, 0.16% active; O75608; inhibition, % at 5.9 µM; recombinant LYPLA1, FP-Rh probe fluorescence polarization;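 active = inhibition above the mean of all tested compounds plus 3 SD, set per campaign, cut at about 14% in these data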;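 note: inhibitors block serine hydrolase probe labeling of LYPLA1 so polarization falls; 0% = enzyme with DMSO and 100% = wells lacking LYPLA1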
Target sequence (O75608 whole entry, looked up): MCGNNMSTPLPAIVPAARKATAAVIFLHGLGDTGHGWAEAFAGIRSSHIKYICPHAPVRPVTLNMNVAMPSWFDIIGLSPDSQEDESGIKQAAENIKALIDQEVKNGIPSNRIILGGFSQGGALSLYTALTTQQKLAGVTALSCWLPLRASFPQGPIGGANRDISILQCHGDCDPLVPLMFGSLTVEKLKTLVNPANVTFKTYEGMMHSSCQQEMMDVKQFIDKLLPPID
PAFAH1B3 inh: PAFAH1B3 (human) inhibition; recombinant PAFAH1B3, FP-rhodamine probe, fluorescence polarization; inhibition, % at 3.39 µM; 340,000 tested, 0.28% active;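 active = inhibition above the screen-wide average of all tested compounds plus 3 SD, cut at about 25% in these data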;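 note: 0% = enzyme with DMSO only and 100% = wells lacking PAFAH1B3 protein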
Target sequence (Q15102 whole entry, looked up): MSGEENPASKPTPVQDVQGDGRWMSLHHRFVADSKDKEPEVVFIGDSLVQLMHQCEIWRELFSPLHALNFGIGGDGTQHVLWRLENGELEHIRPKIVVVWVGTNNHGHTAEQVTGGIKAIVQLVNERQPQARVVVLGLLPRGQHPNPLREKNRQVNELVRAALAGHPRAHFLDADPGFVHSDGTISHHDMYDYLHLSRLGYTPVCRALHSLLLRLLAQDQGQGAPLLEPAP
PAFAH1B2 FP inh: inhibitors of human PAFAH1B2 | recombinant PAFAH1B2, FP-rhodamine activity probe, fluorescence polarization | inhibition, % at 3.39 µM | 340,000 tested, 1.2% active | P68402;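 active = inhibition above the mean of all tested compounds plus 3 SD, cut at about 24% in these data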;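 note: 0% = enzyme with DMSO and 100% = wells lacking PAFAH1B2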
PAFAH2 FP inh: PAFAH2 (human) inhibition | recombinant PAFAH2, FP-rhodamine activity probe, fluorescence polarization | inhibition, % at 3.39 µM | 340,000 tested, 0.99% active | AID 492956;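 active = inhibition above the mean over all tested compounds plus 3 SD, cut at about 30% in these data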;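 note: inhibitors block probe labeling of enzyme so polarization drops; 0% = enzyme with DMSO and 100% = wells lacking PAFAH2 protein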
pPAFAH inh: pPAFAH (human) enzyme inhibition | recombinant pPAFAH, FP-rhodamine probe fluorescence polarization | Q13093 | 330,000 tested, 1.5% active | AID 463082 | inhibition, % at 3.39 µM;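 active = inhibition above the mean inhibition across the screen plus 3 SD, cut at about 25% in these data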;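 note: inhibitors block binding of the rhodamine activity-based probe so polarization drops; 0% = enzyme with DMSO and 100% = wells lacking pPAFAH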
LYPLA2 counter: LYPLA2 (human) inhibition in PME1 counter-screen | recombinant LYPLA2, FP-Rh probe fluorescence polarization | inhibition, % at 5.9 µM | 320,000 tested, 0.38% active;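 active = inhibition above the screen-wide mean plus 3 SD, limit set per campaign, cut at about 26% in these data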;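 note: 0% = LYPLA2 with DMSO and 100% = wells lacking LYPLA2 enzyme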
* marks the source's active call; other numbers are inactive results; · = not tested or not shown; ! = not active in a repeat. Rows were chosen to be rich in hits. Some 2.9% of all compounds tested hit in one or more screens of this group.

SMILES	LYPLA1 counter	PAFAH1B3 inh	PAFAH1B2 FP inh	PAFAH2 FP inh	pPAFAH inh	LYPLA2 counter
COc1ccc(OC)c(NC(=O)CSc2sc3c(O)cc(=O)[nH]c3c2C#N)c1	-10	7	8	25	20	3
CCN=C1SC(CC(=O)NCCc2ccc(OC)c(OC)c2)C(=O)N1CC (stereo unspecified)	0	3	1	4	1	3
O=C(NCCc1ccc(Cl)cc1)c1ccc(=O)[nH]c1	4	-4	30*	-5	-5	1
CCCCCCCCCCNC(=O)CCn1[nH]c(=O)c2ccccc2c1=O	5	8	61*	22	30*	8
CC(C)N(C(=O)COC(=O)c1ccc(O)cc1)C(C)C	-1	-5	6	2	2	-3
COc1ccc(OC)c(NC(=O)CCNS(=O)(=O)c2ccc3c(c2)oc(=O)n3C)c1	3	-5	3	-3	4	4
CC(=O)N1CCN(C(=S)c2ccc(N(C)C)cc2)CC1	-3	7	-2	3	7	1
COC(=O)c1ccc2c(c1)NC(=O)C1CCCN21 (stereo unspecified)	-5	·	·	·	0	-5
COC/C=C/C1=CC2=CC(=O)C(C)(OC(=O)c3cnc4ccccc4n3)C(=O)C2=CN1C1CC1 (stereo unspecified)	0	1	6	-1	-3	6
CCNC(=O)COC(=O)/C=C/c1cccs1	2	8	9	16	-2	9
COc1ccc(S(=O)(=O)N2CCC(Cc3ccccc3)CC2)cc1C(N)=O	1	4	5	0	7	-3
COc1ccc(/C(N)=N/OC(=O)Cc2ccc(C)cc2)cc1OC	-3	2	4	-1	12	-3
CC(=O)C[C@H](O)CC(=O)[C@H]1OC(=O)CCCCCCCCc2ccccc21	·	-10	37*	-6	-1	·
Cc1ccccc1C1CCCN(Cc2nc(CC3CC3)no2)C1 (stereo unspecified)	1	5	6	3	6	-2
COc1ccc(Cl)cc1-c1nc(SCC(=O)NC2CC2)n[nH]1	-1	3	0	10	-5	-6
COc1ccc(S(=O)(=O)Nc2ccccc2OC)cc1N=Nc1c(O)[nH]c(=S)[nH]c1=O	·	6	7	15	26*	·
CSc1nc(NCCOCCO)c2sc3nc(-c4ccco4)c4c(c3c2n1)CCC4	-12	12	2	8	29*	-11
COc1ccc(NS(=O)(=O)c2cccc(NC(=O)CCC(=O)c3cccs3)c2)cc1	-6	-2	-3	-1	33*	-14
O=C(O)c1ccc2c(c1)C1C=CCC1C(c1ccncc1)N2 (stereo unspecified)	-3	21	1	0	25*	-3
Brc1ccc(CNc2ccc3ncccc3c2)cc1	·	4	51*	0	·	·
CN(C(=O)c1ccccc1C(=O)OCC(=O)Nc1ccc(S(N)(=O)=O)cc1)c1ccccc1	-1	8	3	-5	4	2
COc1cc(-c2cc(=O)c3c(O)c(OC)c(OC)c(O)c3o2)ccc1O	-2	25	6	7	26*	-1
CN(C(=O)c1cc(COc2c(F)cccc2F)on1)C1CCOC1 (stereo unspecified)	-5	0	3	4	-3	-9
O=C(Nc1cccc([N+](=O)[O-])c1)c1cc2ccccc2cc1O	-8	1	3	-4	34*	-12
COc1ccc(-c2ccc(CCC(=O)O)n2Cc2ccco2)cc1	2	3	3	8	28*	3
SMILES	LYPLA1 counter	PAFAH1B3 inh	PAFAH1B2 FP inh	PAFAH2 FP inh	pPAFAH inh	LYPLA2 counter
Cc1cc(C(=O)OCC(=O)Nc2sc3c(c2C#N)CCC(C)C3)c2ccccc2n1 (stereo unspecified)	-9	1	-1	0	25*	-11
O=C(COC(=O)CN1C(=O)c2ccccc2C1=O)Nc1ccccc1	·	11	5	5	5	·
Brc1cc(Br)c2nc3c(cc2c1)CCC3	1	10	2	2	10	2
Cc1ccc(NC(=O)COC(=O)c2cc(C)nc3ccccc23)c([N+](=O)[O-])c1	-5	0	-2	-3	3	-5
O=C(NCc1n[nH]c(=S)n1-c1ccc(Br)cc1)c1ccc(S(=O)(=O)N2CCCC2)cc1	4	-1	12	1	-3	6
Cc1c(N=C2C=C(Br)C(=O)C(Br)=C2)c(=O)n(-c2ccccc2)n1C	·	2	35*	16	·	·
COc1ccc(OC)c(NC(=O)COC(=O)CCC2CCCC2)c1	2	5	8	15	33*	5
CSc1nc(-c2ccccc2)c2cc(Cl)ccc2n1	3	0	0	-1	6	0
Cc1cccc(Cc2nnc(CCC(=O)N(C)CCc3ccccc3)o2)c1	4	4	8	-8	-5	-2
CCCCNC(=O)Oc1ccc(C(=O)N2c3ccccc3NC(=O)C2C)cc1 (stereo unspecified)	0	4	34*	-11	-2	-2
Cc1ccc(NC(=O)O/N=C/c2ccc(F)cc2)cc1	-2	10	10	5	-2	-2
CCOCCCNC(=O)Cc1c(C(=O)O)[nH]c2ccc(Cl)cc12	4	-4	30*	0	-1	11
Cc1cc(C)nc(SCc2ccc(C(=O)N/N=C/c3cccc(O)c3O)cc2)n1	-11	37*	21	0	32*	17
COc1ccc(CN(C)CC(=O)Nc2sc3c(c2C#N)CCC3)c(OC)c1	-3	6	24*	8	5	-6
N/C(=N\OC(=O)c1ccccc1)c1cccnc1	-1	5	-2	-2	-1	0
COc1ccc(NS(=O)(=O)c2ccc(OC)c(NC(=O)CCC3CCCC3)c2)cc1	-7	-1	1	-5	27*	-8
CCOc1ccc(CN(C)CC(=O)Nc2cccc(S(=O)(=O)N(C)c3ccccc3)c2)cc1	-1	1	1	-3	28*	-5
COc1cccc(C2CC(c3ccccc3)n3ncnc3N2)c1 (stereo unspecified)	0	4	2	-9	-4	4
Cc1ccc(CNC(=O)CCOc2ccc(C(C)(C)C)cc2)cc1	0	0	30*	-3	9	5
Cc1ccc(/C=N/n2c(COc3ccccc3)n[nH]c2=S)cc1	3	6	10	-3	3	1
CC(C)N(C(=O)CSc1nc2ccccc2n1-c1ccccc1)C(C)C	2	-3	5	-5	32*	1
CCOC(=O)c1c(C)n(C)c2ccc(OCC(O)Cn3c(C)nc4ccccc43)cc12 (stereo unspecified)	0	8	-1	6	4	2
O=C1NC(=O)/C(=C\c2ccccc2Oc2ccc(F)c(F)c2)S1	-6	-11	26*	-4	8	10
